PubChem BioAssay (EPA / NIEHS)
Inconclusive results are not listed. The source made the active and inactive calls. The calls were made as follows, unless noted: active = hit-call score of the fitted dose curve at least 0.9, where 1 is the maximum; inactive = score below 0.9.

Assays:
[1] = molecular target: human Thyroid Receptor alpha (THRa1), THRA (gene 7067) (UniProt P10827); experiment: ATG_THRa1_TRANS: Attagene TRANS-FACTORIAL HepG2 Assay for human Thyroid Receptor alpha (THRa1) (AID 2283014; active = hit-call score of the fitted dose curve at least 0.9, where 1 is the maximum)
Method in brief: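 Transcripts from GAL4-UAS-driven reporters, measured after 24 h compound exposure by RT-PCR plus capillary electrophoresis of 6-FAM-labeled fragments, were fitted for gain of signal relative to DMSO. Cells: transiently transfected HepG2 expressing NR-Gal4 chimeras.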

[2] = read-out: E-selectin (Homo sapiens) (UniProt P16581); experiment: BSK_3C_Eselectin: BioMAP Diversity Plus: 3C Assay for Eselectin Biomarker Activity (AID 2283015); conditions: primary human endothelial cells (HUVEC); actives raise or lower the signal
Method in brief: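 E-selectin ELISA readout, fitted bidirectionally relative to DMSO, taken 24 h post-dosing in HUVEC cultures of the 3C system. Overt cytotoxicity tracked with sulforhodamine B staining of parallel wells.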

[3] = read-out: Interleukin-1 alpha (IL1a), IL1A (gene 3552); experiment: BSK_BE3C_IL1a: BioMAP Diversity Plus: BE3C Assay for Interleukin-1 alpha (IL1a) Biomarker Activity (AID 2283016); conditions: primary human bronchial epithelial cells; actives raise or lower the signal
Method in brief: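 ELISA read-out of IL-1a from human lung bronchial epithelial primary cells, 24 h post-dose. Gain or loss of signal fitted relative to DMSO negative control.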

[4] = read-out: Monocyte Chemoattractant Protein-1 (MCP1), CCL2 (gene 6347); experiment: BSK_3C_MCP1: BioMAP Diversity Plus: 3C Assay for Monocyte Chemoattractant Protein-1 (MCP1) Biomarker Activity (AID 2283017); conditions: primary human endothelial cells (HUVEC); actives raise or lower the signal
Method in brief: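 MCP-1 was measured by ELISA 24 h after dosing in primary HUVEC 3C cultures and fitted in both directions relative to DMSO; cytotoxicity was checked by SRB total-protein staining in parallel wells.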

[5] = read-out: Monocyte Chemoattractant Protein-1 (MCP1), CCL2 (gene 6347); experiment: BSK_4H_MCP1: BioMAP Diversity Plus: 4H Assay for Monocyte Chemoattractant Protein-1 (MCP1) Biomarker Activity (AID 2283018); conditions: primary human endothelial cells (HUVEC); actives raise or lower the signal
Method in brief: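 HUVEC primary cells, 24 h post-dose, MCP-1 by ELISA. Gain or loss of signal fitted bidirectionally vs DMSO baseline. Cytotoxicity: SRB stain (0.1% after 10% TCA fixation), read 560 nm, parallel cultures.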

[6] = read-out: Human Leukocyte Antigen - DR isotype (HLADR), HLA-DRA (gene 3122); experiment: BSK_3C_HLADR: BioMAP Diversity Plus: 3C Assay for Human Leukocyte Antigen - DR isotype (HLADR) Biomarker Activity (AID 2283019); conditions: primary human endothelial cells (HUVEC); actives raise or lower the signal
Method in brief: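 Bidirectional fitting against DMSO was applied to the HLA-DR ELISA signal from human umbilical vein endothelial cells, 24 h post-dose. Cytotoxicity came from parallel SRB total-protein staining; 3C proliferation was counted by SRB at 48 h.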

[7] = read-out: Interleukin-8 (IL8), CXCL8 (gene 3576); experiment: BSK_3C_IL8: BioMAP Diversity Plus: 3C Assay for Interleukin-8 (IL8) Biomarker Activity (AID 2283020); conditions: primary human endothelial cells (HUVEC); actives raise or lower the signal
Method in brief: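 HUVEC, 3C stimulation; 24 h compound exposure; IL-8 read by ELISA; gain or loss of signal fitted relative to DMSO control.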

[8] = read-out: Monokine induced gamma interferon (MIG), CXCL9 (gene 4283); experiment: BSK_3C_MIG: BioMAP Diversity Plus: 3C Assay for Monokine induced gamma interferon (MIG) Biomarker Activity (AID 2283021); conditions: primary human endothelial cells (HUVEC); actives raise or lower the signal;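 as to AC50: MIG protein level measured by immunoassay in the treated endothelial cultures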
Method in brief: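 HUVEC, 3C system; 24 h chemical exposure; MIG by ELISA; bidirectional fit vs DMSO baseline.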

[9] = BSK_3C_SRB: Viability Assessment in the BioMAP Diversity Plus: 3C Assay (AID 2283023); conditions: primary human endothelial cells (HUVEC);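 also: fitted both ways against DMSO so a hit may be signal rise or drop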
Method in brief: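 Cytotoxicity readout in parallel HUVEC 3C cultures: after 24 h compound exposure, cells fixed with 10% TCA, stained with 0.1% SRB and read at 560 nm. Gain or loss relative to DMSO fitted.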

[10] = read-out: Matrix Metallopeptidase 1 (MMP1), MMP1 (gene 4312); experiment: BSK_BE3C_MMP1: BioMAP Diversity Plus: BE3C Assay for Matrix Metallopeptidase 1 (MMP1) Biomarker Activity (AID 2283024); conditions: primary human bronchial epithelial cells; actives raise or lower the signal
Method in brief: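 ELISA read-out of MMP1 in human lung bronchial epithelial primary cultures, 24 h post-dose; bidirectional curve fit vs DMSO baseline, gain or loss of signal scored.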

[11] = BSK_3C_Vis: BioMAP Diversity Plus: 3C Assay for Morphology Visualization (AID 2283025); conditions: primary human endothelial cells (HUVEC);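 also: fitted both ways so gain or loss versus DMSO counts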;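 as to AC50: light microscopy image of cell morphology used as background control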
Method in brief: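 HUVEC, 3C system; light microscopy of morphology at 24 h post-dose. Bidirectional fit vs DMSO baseline. Secondary readout, background-control function.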

[12] = read-out: Pselectin, SELP (gene 6403); experiment: BSK_4H_Pselectin: BioMAP Diversity Plus: 4H Assay for Pselectin Biomarker Activity (AID 2283026); conditions: primary human endothelial cells (HUVEC); actives raise or lower the signal
Method in brief: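 HUVEC, 24 h chemical exposure; P-selectin read by ELISA. Bidirectional curve fit vs DMSO baseline; gain or loss of signal scored.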

[13] = BSK_BE3C_SRB: Viability Assessment in the BioMAP Diversity Plus: BE3C Assay (AID 2283028); conditions: primary human bronchial epithelial cells;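 as to AC50: fitted both ways so AC50 may mark signal gain or loss versus DMSO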
Method in brief: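 Cytotoxicity read-out: SRB (0.1%) staining of TCA-fixed (10%) human lung bronchial epithelial cells, absorbance 560 nm, 24 h post-dosing. Curves fitted both directions relative to DMSO.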

[14] = read-out: Thrombomodulin, THBD (gene 7056); experiment: BSK_3C_Thrombomodulin: BioMAP Diversity Plus: 3C Assay for Thrombomodulin Biomarker Activity (AID 2283029); conditions: primary human endothelial cells (HUVEC); actives raise or lower the signal
Method in brief: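 HUVEC, 3C conditions; compound 24 h; thrombomodulin by ELISA; bidirectional curve fit vs DMSO baseline; parallel SRB total-protein staining for cytotoxicity.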

[15] = read-out: Urokinase-type plasminogen activator receptor (uPAR), PLAUR (gene 5329); experiment: BSK_4H_uPAR: BioMAP Diversity Plus: 4H Assay for Urokinase-type plasminogen activator receptor (uPAR) Biomarker Activity (AID 2283030); conditions: primary human endothelial cells (HUVEC); actives raise or lower the signal
Method in brief: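 uPAR level read by ELISA on HUVEC cultures (BioMAP 4H) 24 h post-dosing, analyzed for gain or loss relative to DMSO. Parallel SRB staining assessed overt cytotoxicity.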

[16] = molecular target: Retinoic acid receptor RXR-alpha (Homo sapiens) (UniProt P19793); experiment: ATG_RXRa_TRANS: Attagene TRANS-FACTORIAL HepG2 Assay for human Retinoid X Receptor alpha (RXRa) (AID 2283012; active = hit-call score of the fitted dose curve at least 0.9, where 1 is the maximum)
Method in brief: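 Read-out: fluorescent reporter-transcript fragments quantified by capillary electrophoresis after RT-PCR. Transiently transfected HepG2 cells carrying GAL4-UAS reporters and NR-GAL4 chimeras were exposed to chemical for 24 h; activity scored as increase over DMSO.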

[17] = molecular target: human Retinoid X Receptor beta (RXRb), RXRB (gene 6257) (UniProt P28702); experiment: ATG_RXRb_TRANS: Attagene TRANS-FACTORIAL HepG2 Assay for human Retinoid X Receptor beta (RXRb) (AID 2283013; active = hit-call score of the fitted dose curve at least 0.9, where 1 is the maximum)
Method in brief: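 Read-out: reporter mRNA induction via RT-PCR plus capillary electrophoresis fluorescence, analysed as signal increase relative to DMSO. Cells were human HepG2, transiently transfected with GAL4-UAS reporter constructs and chimeric receptor-Gal4 fusions, dosed for 24 h.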

[18] = BSK_4H_SRB: Viability Assessment in the BioMAP Diversity Plus: 4H Assay (AID 2283027); conditions: primary human endothelial cells (HUVEC);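 also: cells exposed to compound for 24 h before staining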;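 as to AC50: curves fitted both ways versus DMSO so AC50 may be loss or gain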
Method in brief: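 Cytotoxicity read-out in primary human endothelial cells: after 24 h compound exposure, cells were TCA-fixed (10%), stained with 0.1% SRB and absorbance taken at 560 nm. Values fitted in both directions relative to DMSO.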

[19] = molecular target: human Vitamin D Receptor (VDR), VDR (gene 7421) (UniProt P11473); experiment: ATG_VDR_TRANS: Attagene TRANS-FACTORIAL HepG2 Assay for human Vitamin D Receptor (VDR) (AID 2283022; active = hit-call score of the fitted dose curve at least 0.9, where 1 is the maximum)
Method in brief: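 Transactivation by an exogenous VDR-Gal4 chimera in transiently transfected HepG2 cells was measured as reporter transcript level 24 hours after chemical treatment. RT-PCR products were analysed by capillary electrophoresis and fitted in the positive direction relative to DMSO.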

Measured: AC50

Chain of E-selectin (Homo sapiens) (P16581 whole entry, looked up): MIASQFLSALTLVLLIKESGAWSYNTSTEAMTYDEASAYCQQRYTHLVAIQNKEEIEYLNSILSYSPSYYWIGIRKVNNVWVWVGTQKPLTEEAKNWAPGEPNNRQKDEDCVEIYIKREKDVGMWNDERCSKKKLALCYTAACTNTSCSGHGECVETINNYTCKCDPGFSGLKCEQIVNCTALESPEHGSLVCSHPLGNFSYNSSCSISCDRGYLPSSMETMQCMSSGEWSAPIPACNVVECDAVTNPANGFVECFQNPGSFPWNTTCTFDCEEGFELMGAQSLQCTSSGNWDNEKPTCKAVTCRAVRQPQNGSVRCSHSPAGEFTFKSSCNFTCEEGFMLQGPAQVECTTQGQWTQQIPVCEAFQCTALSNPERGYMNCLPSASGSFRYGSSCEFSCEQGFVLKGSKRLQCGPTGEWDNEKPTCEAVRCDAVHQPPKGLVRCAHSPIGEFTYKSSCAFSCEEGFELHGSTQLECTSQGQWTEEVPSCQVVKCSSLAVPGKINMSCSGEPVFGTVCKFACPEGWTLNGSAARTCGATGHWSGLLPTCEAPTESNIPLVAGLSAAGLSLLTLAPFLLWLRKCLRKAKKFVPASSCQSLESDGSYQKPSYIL
Chain of human Retinoid X Receptor beta (RXRb), RXRB (gene 6257) (P28702 whole entry, looked up, the tested form may be a part): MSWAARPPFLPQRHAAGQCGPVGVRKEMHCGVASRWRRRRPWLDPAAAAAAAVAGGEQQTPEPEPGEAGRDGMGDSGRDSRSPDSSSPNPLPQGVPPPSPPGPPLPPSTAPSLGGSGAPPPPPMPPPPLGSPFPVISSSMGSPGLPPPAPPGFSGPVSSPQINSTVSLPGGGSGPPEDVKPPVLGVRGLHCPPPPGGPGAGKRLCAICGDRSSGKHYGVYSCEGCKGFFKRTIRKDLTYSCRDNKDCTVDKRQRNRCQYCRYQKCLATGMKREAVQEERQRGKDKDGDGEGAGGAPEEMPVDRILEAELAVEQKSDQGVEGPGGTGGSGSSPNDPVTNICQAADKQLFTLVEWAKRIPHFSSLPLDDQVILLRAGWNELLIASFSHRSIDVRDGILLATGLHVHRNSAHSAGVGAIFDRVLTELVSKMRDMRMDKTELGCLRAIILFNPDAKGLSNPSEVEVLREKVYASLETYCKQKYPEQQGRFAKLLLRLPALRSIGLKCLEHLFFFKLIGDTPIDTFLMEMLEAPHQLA
Chain of human Thyroid Receptor alpha (THRa1), THRA (gene 7067) (P10827 whole entry, looked up, the tested form may be a part): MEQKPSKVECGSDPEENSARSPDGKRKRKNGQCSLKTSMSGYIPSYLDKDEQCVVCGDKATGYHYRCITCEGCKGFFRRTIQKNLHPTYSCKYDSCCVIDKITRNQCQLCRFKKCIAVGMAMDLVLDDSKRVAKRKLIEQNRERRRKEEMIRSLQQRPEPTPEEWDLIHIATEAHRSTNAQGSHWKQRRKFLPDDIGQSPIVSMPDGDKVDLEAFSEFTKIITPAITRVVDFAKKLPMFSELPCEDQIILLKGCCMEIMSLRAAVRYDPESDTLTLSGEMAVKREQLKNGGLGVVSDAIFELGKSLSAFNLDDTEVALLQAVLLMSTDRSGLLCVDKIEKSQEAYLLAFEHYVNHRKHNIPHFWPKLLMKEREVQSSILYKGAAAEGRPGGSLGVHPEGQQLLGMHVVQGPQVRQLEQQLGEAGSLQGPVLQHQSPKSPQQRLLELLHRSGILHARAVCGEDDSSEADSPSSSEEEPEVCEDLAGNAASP
Chain of human Vitamin D Receptor (VDR), VDR (gene 7421) (P11473 whole entry, looked up, the tested form may be a part): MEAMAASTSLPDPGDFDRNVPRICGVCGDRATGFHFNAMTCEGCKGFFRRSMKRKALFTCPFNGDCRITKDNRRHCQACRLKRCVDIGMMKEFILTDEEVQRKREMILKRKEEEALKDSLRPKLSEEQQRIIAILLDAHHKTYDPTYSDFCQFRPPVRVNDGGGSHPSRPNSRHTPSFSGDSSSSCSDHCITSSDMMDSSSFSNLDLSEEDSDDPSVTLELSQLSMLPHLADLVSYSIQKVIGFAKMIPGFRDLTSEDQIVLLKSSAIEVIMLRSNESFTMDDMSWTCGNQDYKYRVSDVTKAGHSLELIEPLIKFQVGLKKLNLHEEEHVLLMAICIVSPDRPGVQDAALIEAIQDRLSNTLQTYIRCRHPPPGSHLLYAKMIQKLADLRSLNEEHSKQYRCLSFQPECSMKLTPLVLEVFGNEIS
Chain of Retinoic acid receptor RXR-alpha (Homo sapiens) (P19793 whole entry, looked up, the tested form may be a part): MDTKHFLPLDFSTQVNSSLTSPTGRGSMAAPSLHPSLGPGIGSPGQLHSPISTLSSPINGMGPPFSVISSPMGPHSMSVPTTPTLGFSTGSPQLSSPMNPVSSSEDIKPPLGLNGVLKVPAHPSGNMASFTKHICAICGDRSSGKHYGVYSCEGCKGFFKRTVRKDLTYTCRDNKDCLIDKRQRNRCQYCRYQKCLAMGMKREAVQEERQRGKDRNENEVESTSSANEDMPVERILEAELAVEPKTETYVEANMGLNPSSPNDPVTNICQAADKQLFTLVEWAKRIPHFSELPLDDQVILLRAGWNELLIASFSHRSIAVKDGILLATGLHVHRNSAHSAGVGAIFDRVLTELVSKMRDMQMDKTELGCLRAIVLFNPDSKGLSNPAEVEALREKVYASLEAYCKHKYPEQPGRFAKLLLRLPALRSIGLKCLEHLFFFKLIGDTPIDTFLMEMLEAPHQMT

Nc1cnn(-c2ccccc2)c(=O)c1Cl
active: [11] 39 µM
not listed: [16] | [17] | [18] | [19]
inactive: all other assays above

Nc1c(Cl)c(F)nc(OCC(=O)O)c1Cl
not listed: [1] | [18] | [19]
inactive: all other assays above

Cc1ccc(N=CN(C)C=Nc2ccc(C)cc2C)c(C)c1
inactive: [10]
active: [2] 33 µM | [3] 35.1 µM | [4] 36 µM | [5] 31.4 µM | [6] 33 µM | [7] 31.6 µM | [8] 34.5 µM | [9] 32.4 µM | [11] 16.3 µM | [12] 30 µM | [18] 32.3 µM | [13] 28.2 µM | [14] 20 µM | [15] 37.5 µM

CC1(C)C(C(=O)OC(C#N)c2cccc(Oc3ccccc3)c2)C1(C)C (stereo unspecified)
active: [9] 10.1 µM | [11] 39 µM | [12] 12.9 µM | [13] 6.87 µM
not listed: [4] | [16]
inactive: all other assays above

CN/C(=N\[N+](=O)[O-])NCc1cnc(Cl)s1
not listed: [16] | [17] | [18]
inactive: all other assays above

CC(C)Nc1nc(Cl)nc(NC(C)C)n1
not listed: [16] | [18]
inactive: all other assays above
